From the supplement of paper PMC13380429

Test system: Vero E6 infected with SARS-CoV-2
Assay: inhibition of SARS-CoV-2 cytopathic effect; higher = more antiviral protection, active = above 15
Settings: 48 h

Measured: inhibition of SARS-CoV-2 cytopathic effect

N=C(N)SCCc1ccc(OCc2ccc([N+](=O)[O-])cc2)cc1
inactive: 1 nM 1.92% | 8.33 nM -1.12% | 100 nM -0.47% | 833.33 nM -2.92% | 10000 nM -4.41%

O=c1cc(-c2ccc(O)cc2)oc2cc(O)cc(O)c12 [apigenin]
inactive: 1 nM -2.83% | 8.33 nM -3.34% | 100 nM -1.73% | 833.33 nM 0.85% | 10000 nM 6.4%

Cc1cnc(-c2cnc(NCCNc3ccc(C#N)cn3)nc2-c2ccc(Cl)cc2Cl)[nH]1
inactive: 1 nM 2.72% | 8.33 nM 3.19% | 100 nM -2.16% | 833.33 nM 3.98% | 10000 nM 12.1%

Cc1ncc([N+](=O)[O-])n1CCO [metronidazole]
inactive: 1 nM 1.71% | 8.33 nM -0.45% | 100 nM 1.81% | 833.33 nM 0.19% | 10000 nM -1.16%

COc1ccc2c(c1)CN(C)CC2c1ccc(Cl)c(Cl)c1 (stereo not given) [diclofensine]
inactive: 1 nM 3.38% | 8.33 nM 2.5% | 100 nM -1.16% | 833.33 nM 3.57% | 10000 nM 1.83%

CC1(C)CC[C@]2(C(=O)O)CC[C@]3(C)[C@H](C(=O)C=C4[C@@]5(C)C=C(C#N)C(=O)C(C)(C)[C@@H]5CC[C@]43C)[C@@H]2C1 [bardoxolone]
inactive: 1 nM -1.22% | 8.33 nM -1.62% | 100 nM 2.92% | 833.33 nM 3.36%
active: 10000 nM 28.9%

C[C@]12CC[C@H]3[C@@H](CCC4=CC(=O)CC[C@@]43C)[C@@H]1CC[C@@H]2O
inactive: 1 nM 0.04% | 8.33 nM 2.66% | 100 nM 3.91% | 833.33 nM -1.25% | 10000 nM -0.6%

CC(CNC(=O)c1cccnc1)NC(=O)c1cccnc1 (stereo not given) [nicaraven]
inactive: 1 nM 0.7% | 8.33 nM -0.11% | 100 nM -1.71% | 833.33 nM 0.88% | 10000 nM -0.45%

CCOC(=O)[C@@]1(CCCCCCOc2ccc(Cl)cc2)CO1 [etomoxir]
inactive: 1 nM -0.23% | 8.33 nM -0.29% | 100 nM 1.79% | 833.33 nM 2.79% | 10000 nM -4.51%

COc1cccc(-n2nc(C(=O)O)cc2-c2ccc(C3CCCCC3)c(Cl)c2)c1
inactive: 1 nM 0.77% | 8.33 nM 1.66% | 100 nM 2.64% | 833.33 nM 1.95% | 10000 nM 6.19%

CN1C(=O)COc2c(C(=O)NC3CN4CCC3CC4)cc(Cl)cc21 (stereo not given) [azasetron]
inactive: 1 nM 1.97% | 8.33 nM 1.89% | 100 nM 0.9% | 833.33 nM -0.56% | 10000 nM -0.16%

CC(=O)Nc1ccc(CC(=O)O)cc1 [actarit]
inactive: 1 nM 1.96% | 8.33 nM -0.52% | 100 nM 0.35% | 833.33 nM -0.15% | 10000 nM -0.41%

CCCCCNC(=N)N/N=C/c1c[nH]c2ccc(OC)cc12 [tegaserod]
inactive: 1 nM -2.52% | 8.33 nM -0.54% | 100 nM -3.2% | 833.33 nM -3.82% | 10000 nM -1.44%

CC(C)NCCCn1c(Sc2cc3c(cc2I)OCO3)nc2c(N)ncnc21
inactive: 1 nM -3.36% | 8.33 nM -0.68% | 100 nM -0.95% | 833.33 nM -7.21% | 10000 nM -3.3%

C[C@H](N)Cc1cccc(O)c1 [gepefrine]
inactive: 1 nM 1.14% | 8.33 nM 1.71% | 100 nM 1.51% | 833.33 nM 1.38% | 10000 nM 0.56%

N[C@H]1CCN(O)C1=O
inactive: 1 nM -2.5% | 8.33 nM -0.335% | 100 nM -0.065% | 833.33 nM -1.54% | 10000 nM 0.17%

CCC[C@H](NC(=O)/C(C#N)=C/c1cccc(Br)n1)c1ccccc1
inactive: 1 nM 1.89% | 8.33 nM 1.78% | 100 nM -0.09% | 833.33 nM 4.12% | 10000 nM -5.9%

CCOC(=O)Nc1nc2ccccc2[nH]1 [lobendazole]
inactive: 1 nM -9.74% | 8.33 nM -7.4% | 100 nM -4.73% | 833.33 nM -6.72% | 10000 nM -11.2%

O=C1O[C@H]([C@@H](O)CO)C([O-])=C1O.[Na+] [sodium-ascorbate]
inactive: 1 nM -1.43% | 8.33 nM 0.79% | 100 nM 0.39% | 833.33 nM 1.19% | 10000 nM 2.74%

COC(=O)CCc1ccc(OCC(O)CNC(C)C)cc1 (stereo not given) [esmolol]
inactive: 1 nM 0.17% | 8.33 nM 0.64% | 100 nM -0.39% | 833.33 nM 0.07% | 10000 nM -0.39%
